Source: PubChem BioAssay
Shown are actives, neighbours in structure and some others; about 11% of the full set was active somewhere.
HPGD block – blocks human HPGD enzyme activity; purified HPGD, NADH fluorescence kinetic, PGE2 substrate; Potency, µM, actives largely listed as inhibitors; hit rate 4.3% among 150,000; AID 894
Target sequence (P15428 whole entry, looked up): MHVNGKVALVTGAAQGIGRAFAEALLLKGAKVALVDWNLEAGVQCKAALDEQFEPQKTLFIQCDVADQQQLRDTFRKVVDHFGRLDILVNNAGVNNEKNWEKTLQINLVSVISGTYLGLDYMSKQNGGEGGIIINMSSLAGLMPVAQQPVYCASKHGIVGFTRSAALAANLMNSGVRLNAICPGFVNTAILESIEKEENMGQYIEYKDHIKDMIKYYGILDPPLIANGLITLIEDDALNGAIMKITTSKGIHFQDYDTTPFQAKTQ
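NADH formation kinetics: reaction with 30 uM PGE2 and 1 mM NAD+ (final), 20 nM enzyme, Tris-HCl pH 8 with Tween 20, after 15 min compound preincubation at room temperature. Fluorescence change, last versus first of five reads.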
KDM4E inh – blocks human JMJD2E demethylase activity; hit rate 1.6% among 230,000; JMJD2E catalytic domain, FDH-coupled NADH fluorescence (FDH is formaldehyde dehydrogenase); AID 2147; Potency, µM (series often up to 57.1 µM), actives largely listed as inhibitors; note: nearly all actives have a fitted effect of over 50% in size
ALDH1A1 block – blocks purified human ALDH1A1 activity; P00352; hit rate 7.3% among 220,000; Potency, µM (highest dose often 75.3 µM), hits mostly inhibitors; Purified ALDH1A1, NADH fluorescence, propionaldehyde substrate
PNC assembly inh – inhibitors of perinucleolar compartment assembly; PC3M PTB-GFP, PNC prevalence imaging, 16 h; active compounds read low; activity change (PNC), negative = inhibition, % at 10 µM; hit rate 3.1% among 140,000;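 active = readout at or below -70, meaning at least 70% loss of cells showing the perinucleolar compartment, a nuclear body marking cancer cells; inconclusive = readout between -30 and a set limit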
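PC3M cells stably expressing PTB-GFP, 750–1000 cells/well, treated 16 h at 37 °C with compound (23 nl of library stock), in duplicate. After paraformaldehyde fixation and Hoechst stain, imaged at 20x; PNC prevalence scored by image analysis.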
Hits are given with their value; – = inactive; ? = inconclusive; · = no result given; [ ] = remark or other dose. Unless noted, calls come from the whole dose curve; as a rule, active = well fitted inhibition curve with a large enough effect (not every such curve was filed as active); inconclusive = small, poorly fitted or top-dose-only effect, or another doubt; inactive = no such curve, though single readings can be large or run the other way.

SMILES	HPGD block	KDM4E inh	ALDH1A1 block	PNC assembly inh
CC1(C)OC(=O)C(=Cc2ccc[nH]2)C(=O)O1	·	–	16µM	·
Cc1ccc(C(c2c(O)nc3n(c2=O)CCS3)c2c(O)nc3n(c2=O)CCS3)cc1	–	–	?	-81
CCOc1cc(C(=O)Nc2ccc3c4c(cccc24)C(=O)N3CC)cc(OCC)c1OCC	–	–	?	–
O=C1C2C3C=CC(C2C(=O)N1c1cccc(O)c1)C1C2C(=O)N(c4cccc(O)c4)C(=O)C2C31 (centres undefined)	·	–	1.4µM	·
CCCn1c2ccccc2c2nnc(SCC(=O)Nc3nnc(CC(=O)OCC)s3)nc21	–	–	–	–
O=C(CSc1ncn(-c2ccccc2)n1)Nc1ccc2c(c1)OCO2	·	–	–	–
Cc1cc(C)n(-c2nc(N(c3ccccc3)c3ccccc3)nc(-n3nc(C)cc3C)n2)n1	–	–	–	-100
C=CCN=C(CC)C1=C(O)CCCC1=O	·	–	–	-109
O=[N+]([O-])c1cc(Oc2cccnc2)cc([N+](=O)[O-])c1	–	–	–	–
CCCC/C(O)=N\S(=O)(=O)c1ccc(N=NN(C)C)cc1	–	8.9µM	–	–
COc1cc(CNc2nnnn2C)ccc1OCc1c(F)cccc1Cl	·	–	–	·
c1ccc(COC(CN2CCCCCC2)CN2CCCCCC2)cc1	·	–	·	·
CC(C)C1C(=O)NC(=S)N1S(=O)(=O)c1ccc(C(C)(C)C)cc1 (centres undefined)	–	–	11µM	–
CN=C(NC#N)Nc1ccc(C2=NNC(=O)C[C@@H]2C)cc1	–	?	?	·
CC1CCC(C(C)C)C2=C1C(C#N)(C#N)C(C#N)(C#N)C(c1ccccc1)N2 (centres undefined)	–	?	10µM	–
COc1ccc(N2CCN(C(c3ccc4ncccc4c3)c3nnnn3C(C)C)CC2)cc1 (centres undefined)	·	–	·	·
O=C(O)CCc1nc2ccccc2c(=O)[nH]1	·	–	–	·
Cc1c(C(=O)Nc2ccc(-c3nnc4n3CCCCC4)cc2)oc2ccc(Br)cc12	?	–	?	–
CC1=Nc2cccc3cccc(c23)N1	–	–	–	–
Cc1ccc(N2C(=O)CS/C2=N\C(=S)Nc2ccccc2)cc1	·	–	·	·
CS(=O)c1ccccc1COC(=O)Nc1ccc(Cl)cc1 (centres undefined)	–	–	?	-80
Fc1ccc(-c2nc3c(-c4ccccc4)cnn3cc2CCN2CCOCC2)cc1	·	–	?	·
Cc1c(C2=CCN(S(=O)(=O)c3ccc(Br)cc3)CC2)c2ccccc2n1C	–	16µM	–	–
Fc1ccccc1Cn1nnc2c(NCCc3ccccn3)ncnc21	–	–	7.9µM	–
O=C(c1ccc(S(=O)(=O)Cc2ccccc2Cl)c([N+](=O)[O-])c1)N1CCN(c2ccccn2)CC1	·	–	18µM	·
SMILES	HPGD block	KDM4E inh	ALDH1A1 block	PNC assembly inh
O=C1c2cccc3cccc(c23)C(=O)N1c1ccncc1	?	?	?	-100
Cc1cccc(-n2nnnc2SC(C)C(=O)NCCC2=CCCCC2)c1 (centres undefined)	–	?	5µM	–
N#Cc1nc(-c2ccco2)oc1N1CCN(c2cccc(Cl)c2)CC1	?	?	?	-82
Cc1cccc(/N=C/c2nc(-c3ccccc3Br)oc2O)n1	·	–	3.5µM	·
O=C(c1cccc(S(=O)(=O)NCc2ccccc2)c1)N1CCN(Cc2ccccc2)CC1	–	–	18µM	–
CC1(C)CC(=O)C2=C(C1)OC(N)=C(C#N)C2CCc1ccccc1 (centres undefined)	–	–	?	–
COc1ccc(-c2cc(=O)c3c(OC)c(OC)c(OC)c(OC)c3o2)cc1	–	–	1.4µM	·
CCC(C)C(=O)Nc1nc(-c2ccc3c(c2)NC(=O)CO3)cs1 (centres undefined)	–	–	20µM	–
CCOCCCNS(=O)(=O)c1cc(Br)cc2c1N(C(=O)C1CC1)CC2	–	–	10µM	–
COc1cc(-c2nnc(-c3ccccc3)o2)cc(OC)c1OC	?	?	?	–
Cc1cccc(NC(=O)N2CCN(Cc3ccc4c(c3)OCO4)CC2)c1C	·	–	–	·
COc1ccc(S(=O)(=O)N(C(=O)c2ccncc2)c2ccc(OC(=O)c3ccncc3)cc2)cc1	·	–	–	·
COc1ccc(Cc2n[nH]c(=S)o2)cc1	·	–	?	·
CCc1nc(NCCCCCO)c2nnn(Cc3ccccc3F)c2n1	–	–	1.4µM	–
